Bioassay records (PubChem BioAssay)
This is a sample that favours compounds with a hit; in the whole collection about 1.6% have one here.
KCNQ2 block: KCNQ2 (rat) channel inhibition. O88943. CHO-K1 KCNQ2, FluxOR thallium flux, 20 min; hits give low values. B-score at 10 µM. 1.1% of 310,000 active;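 active = fluorescence ratio B-score at most minus 3 library SDs, with starting brightness B-score within 2 library SDs, cut at about -5.5 in these data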
KCNQ2 pot: potentiators of rat KCNQ2 potassium channel; CHO-K1 KCNQ2, FluxOR thallium flux fluorescence; hits give high values; B-score at 10 µM; 0.54% of 310,000 active;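 active = fluorescence ratio B-score at least 3 SD of library B-scores, with initial fluorescence B-score within 3 of them, cut at about 5.3 in these data; same plate scores as AID 2156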;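 also: B-score of peak minus minimum over baseline fluorescence ratio after K+ and Tl+ stimulus; positive B-score means potentiation of KCNQ2 with more thallium influx and brighter signal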
Numbers without * were called inactive; i = inactive; nt = no result given.

SMILES	KCNQ2 block	KCNQ2 pot
Cc1cc(NS(=O)(=O)c2ccc(Nc3nc(-c4sc(NC(=O)c5ccccc5)nc4C)cs3)cc2)no1	-13*	-13
O=C(C1CC1)N(CCN(Cc1ccccc1)C(=O)C1CC1)Cc1ccccc1	-7.1*	-7.1
COc1ccc(OC)c(N(C(=O)c2ccco2)C(C(=O)NC2CCCC2)c2cc(OC)c(OC)c(OC)c2)c1 (stereo not given)	i	0.71
Cc1ccc(C(=O)CCS(=O)(=O)c2ccc(Br)cc2)cc1	i	nt
CCOc1c(C)cnc2c1c(=O)n(Cc1ccc(Cl)cc1)c(=O)n2C	-5.9*	-5.9
O=C(c1ccnc(Cl)c1)N1CCCC(N2CCN(c3ccccc3F)CC2)C1 (stereo not given)	i	nt
O=C(NNC(=O)c1cc(-c2ccccc2)nc2ccccc12)Nc1cccc(Cl)c1	-6.3*	-6.3
CSc1ccc(Cl)c(C(=O)Nc2ccc(C)cn2)c1	i	0.26
CC12CCC(C(=O)N/N=C/c3ccc(O)cc3)(OC1=O)C2(C)C (stereo not given)	i	nt
O=C(O)c1ccccc1NS(=O)(=O)c1cccc(-n2sc3ccccc3c2=O)c1	i	13*
COc1ccc(C2=NN(C(=O)CSc3ncccn3)C(c3ccc(C)cc3)C2)cc1 (stereo not given)	i	1.9
CN1CCN(S(=O)(=O)c2cccc(C(=O)Nc3cc(Cl)ccc3N3CCOCC3)c2)CC1	-7.5*	-7.5
Cc1ccc(S(=O)(=O)NCC(=O)NCC(=O)N2CCN(c3ncccn3)CC2)cc1C	i	0.05
O=C(N/C(=C\c1ccc(Br)cc1)C(=O)N1CCOCC1)c1ccc([N+](=O)[O-])cc1	-5.9*	-5.9
O=C(NCCc1ccc(Cl)cc1)C1COc2ccccc2O1 (stereo not given)	-6*	-6
COc1ccc(CNc2nc3ccccc3n2CCN2CCCCC2)cc1	i	nt
CC(=O)N(CCC1(c2ccc(C)cc2)CCOC(C(C)C)C1)Cc1ccco1 (stereo not given)	-6*	-6
CN1CCN(/N=C/c2c3ccccc3c(Cl)c3ccccc23)CC1	-7.1*	-7.1
O=C(N/N=C/c1ccccc1)c1ccc(OCc2ccccc2)cc1	i	0.39
O=C(c1cccc(Cl)c1)N1CCN(Cc2ccc3c(c2)OCO3)CC1	i	nt
O=S1(=O)C=C(Oc2ccc3ccccc3c2)c2ccccc21	-6.1*	-6.1
O=C(c1cc(-c2cccc(Br)c2)nc2ccccc12)N1CCCC1	i	nt
CCC(CC)CN1C(Nc2ccccc2)=NC[C@@H]1C	i	0.75
CC(C)SCCCCOc1ccc2ccccc2c1	-6.9*	-6.9
Cc1cccc(NC(=O)C(=O)NCC2CCCO2)c1 (stereo not given)	i	0.6
SMILES	KCNQ2 block	KCNQ2 pot
Cc1cc(N2CCOCC2)n2ncc(-c3ccccc3Cl)c2n1	i	nt
N#CCOc1coc(CN2CCN(c3ccccc3)CC2)cc1=O	i	0.79
COCCNC(=O)COC(=O)c1ccc(OCC(=O)Nc2ccccc2OC)c(OC)c1	i	0.8
Fc1cccc2sc(Nc3nc4cc5c(cc4s3)OCO5)nc12	i	6.9*
COC(=O)C1=C(C)N(c2ccc(OC)c(OC)c2)C(=O)/C1=C\c1ccco1	i	0.96
Cc1ccc(S(=O)(=O)NC(CC(C)C)C(=O)Oc2ccc3c4c(c(=O)oc3c2)CCC4)cc1 (stereo not given)	-7.9*	-7.9
CCCCCC[N+](C)(C)CCSSCC[N+](C)(C)CCCCCC	i	0.45
CC(C)NC(=O)C1CCN(C2CCN(C(=O)c3cc4c(s3)CCCCC4)CC2)CC1	i	nt
CCOC(=O)C1=C(CNCc2ccccc2Cl)NC(=O)NC1c1ccc2c(c1)OCO2 (stereo not given)	i	nt
COc1ccc(Br)cc1/C=N/Nc1ccccn1	i	nt
Cc1[nH]c2ccccc2c1CN1CCC(Cc2ccccc2)CC1	i	0.03
COc1ccc(C2=NN(C(=O)CSc3nc(=O)n4cccc(C)c4n3)C(c3ccc(C)cc3)C2)cc1 (stereo not given)	-7.4*	-7.4
CCC(CC)COC(=O)C1=C(C)NC(=O)NC1c1ccc2c(c1)OCO2 (stereo not given)	i	1.1
S=C(NCc1cccc(Cl)c1)NC1CCCCC1	i	8*
CCN1CCc2nc3ccccc3c(C(=O)Nc3ccc(NC(C)=O)cc3)c2C1	i	0.89
CCOC(=O)C1=C(CNCc2ccccc2Cl)NC(=O)NC1c1cccc([N+](=O)[O-])c1 (stereo not given)	-6.3*	-6.3
CC(C)(C)N(NC(=O)OCc1ccccc1)C(=O)c1ccccc1Cl	i	7.7*
Cc1ccc(-c2noc(CN(C(=O)CCCN3C(=O)c4ccccc4C3=O)C(C)C)n2)cc1	i	nt
Cc1ccccc1-n1c(SCC(=O)O)nc2sc3c(c2c1=O)CCCC3	i	nt
O=C(NC1CC1)c1ccc(NS(=O)(=O)c2ccc(F)cc2)cc1	i	nt
COc1ccc(CNC(=O)C(CC(C)C)NC(=O)c2ccccc2C)cc1 (stereo not given)	i	nt
COc1cc(CCN2C(=O)c3cccc4cccc(c34)C2=O)c(S(=O)(=O)N2CCCCCC2)cc1OC	i	nt
N#Cc1ccccc1S(=O)(=O)c1ccccc1C(=O)Nc1ccccc1	i	0.05
CC1=NN(C(=O)c2ccc(Br)cc2)C(O)(C(F)(F)OC(F)(F)F)C1 (stereo not given)	i	5.7*
CCN1C(=O)[C@H]2[C@@H](c3ccc(-c4cccc(Cl)c4)c(OC)c3)N[C@@](C)(C(=O)OC)[C@H]2C1=O	i	nt
SMILES	KCNQ2 block	KCNQ2 pot
CCn1nc(C)cc1C(=O)Sc1cccc(Br)c1	i	0.03
Cc1ccc2nc(C)cc(C(=O)OCC(=O)Nc3cccnc3Cl)c2c1	i	nt
CCOC(=O)C(Cc1ccccc1)c1ccnc2ncnn12 (stereo not given)	i	0.13
O=C(NCCS(=O)(=O)c1ccc(Br)cc1)c1ccc(Cl)cc1Cl	i	0.15
COc1ccc(NC(=O)CNC(=O)C23CC4CC(CC(C4)C2)C3)c(OC)c1	i	nt
Cc1nn(CC(C)C)c(Cl)c1C(=O)N(c1ccc(Cl)cc1F)S(C)(=O)=O	i	nt
COc1ccc(COC(=O)c2ccc(Br)c(S(=O)(=O)N3CCOCC3)c2)cc1F	i	0.12
O=C(CC1NCCc2ccccc21)Nc1ccc(Cl)cc1 (stereo not given)	i	nt
O=S(=O)(c1ccc2oc(=S)[nH]c2c1)N1CCCCC1	i	nt
Cc1cc(C)c(S(=O)(=O)NCc2ccccn2)cc1C	i	nt
CCN1CCCC1Cn1cnc2c([nH]c3ccc(OC)cc32)c1=O (stereo not given)	i	nt
COc1ccc2c(C#N)c3ccccn3c2c1	i	0.46
CC1CC(C)CN(c2ccc(C(=O)OCC(=O)NC3CCCc4ccccc43)cc2[N+](=O)[O-])C1 (stereo not given)	-7.8*	-7.8
CCc1ccc(C(=O)Nn2c(C)nc3ccccc3c2=O)cc1	i	1.4
c1ccc(CO/N=C(\c2ccc(C3CC3)nc2)C2CC2)cc1	-7*	-7
OC(CNCC1CCCO1)Cn1c2ccccc2c2ccccc21 (stereo not given)	i	nt
COc1ccc(N2CC(C(=O)N[C@@H](CC(C)C)C(=O)NC3CCCCC3)CC2=O)cc1 (stereo not given in full)	i	0.57
COc1ccc(CNC(=O)c2ccc(CS(=O)c3ccccc3)o2)cc1 (stereo not given)	i	1
COCCCNC(=O)CSc1nc2ccccc2c(=O)n1CCCN1CCCCC1	i	0.68
